The nature of test [1]: qHTS assay to identify aromatase inhibitors - cell viability counter screen (AID 743084).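 Also: cells stimulated with testosterone during compound exposure; nearly all actives have a fitted effect of over 55% in size.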 Also: potency is read from the fitted curve at half-maximal effect. On the technique in general: In qHTS, concentration-response curves come from the screen itself.
Test [2] has as its target Aryl hydrocarbon receptor (Homo sapiens) (UniProt P35869). Nature of the test: qHTS assay to identify small molecule that activate the aryl hydrocarbon receptor (AhR) signaling pathway (AID 743085).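 Also: HG2L7.5c1 human HepG2 liver cells with stably integrated DRE-driven firefly reporter; series mostly up to about 70 µM; nearly all actives have a fitted effect of over 15% in size.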 The essentials: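 HepG2 cells (HG2L7.5c1) stably carrying a firefly luciferase reporter driven by 20 dioxin responsive elements were exposed to compound for 24 h at 37C after a 5 h settling period; luminescence rise (ONE-Glo) indicated activation.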

Test [3] in a line: qHTS assay to identify small molecule that activate the aryl hydrocarbon receptor (AhR) signaling pathway - cell viability counter screen (AID 743086). Also: nearly all actives have a fitted effect of over 45% in size. Also: potency is read from the fitted curve at half-maximal effect. The essentials: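 HepG2-AhR-luc (HG2L7.5c1) cells, 4000/well, were preincubated 5 h at 37C, exposed to compound in qHTS format for 24 hr at 37C, then given CellTiter-Fluor for 30 min; viability was read as fluorescence in the reporter wells.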

In test [4] the target is Peroxisome proliferator-activated receptor gamma (Homo sapiens) (UniProt P37231). Kind of test: qHTS assay to identify small molecule antagonists of the peroxisome proliferator-activated receptor gamma (PPARg) signaling pathway (AID 743191; calls by dose curve; also: series mostly up to about 63 µM; nearly all actives have a fitted effect of over 30% in size). The essentials:
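GeneBLAzer PPARg UAS-bla HEK293H cells carrying a UAS-driven beta-lactamase reporter were plated at 3000 cells/well, preincubated 5 h at 37C, then given compound for 17 h at 37C; LiveBLAzer B/G FRET substrate was read after 1 h at room temperature.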

The nature of test [5]: qHTS assay to identify small molecule antagonists of the peroxisome proliferator-activated receptor gamma (PPARg) signaling pathway - cell viability counter screen (AID 743194). Also: nearly all actives have a fitted effect of over 55% in size. Also: potency is read from the fitted curve at half-maximal effect. The note with it: Potency: co-treated with 50 nM rosiglitazone. Summed up:
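PPARg-UAS-bla HEK293H cells were plated, rested 5 h at 37 C, then treated with compounds plus rosiglitazone (50 nM final) for 17 h at 37 C; viability was then read by CellTiter-Glo luminescence after 30 min at room temperature.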

Test [6] in a line: qHTS assay for small molecule agonists of the antioxidant response element (ARE) signaling pathway (AID 743202; active = well fitted activation curve with a large enough effect in the signal ratio in the repeat runs, not every such curve was filed as active; the % refers to the signal ratio). Summed up: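 Read-out: LiveBLAzer B/G FRET substrate fluorescence after 2 h at room temperature, following 16 h compound treatment at 37 C of HepG2 cells carrying an ARE-driven beta-lactamase reporter.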
Test [7] is described as follows: qHTS assay for small molecule agonists of the antioxidant response element (ARE) signaling pathway - cell viability counter screen (AID 743203; calls by dose curve; also: nearly all actives have a fitted effect of over 55% in size; also: potency is read from the fitted curve at half-maximal effect). Summed up: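 HepG2 cells carrying ARE-driven beta-lactamase; 2,000 cells/well; 5 hrs plating; compound pinned from DMSO; 16 hrs 37C/5% CO2; CellTiter-Glo added; 30 min RT; luminescence.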
Test [8] can be described thus: qHTS assay for small molecule activators of the heat shock response signaling pathway - cell viability counter screen (AID 743209). Also: nearly all actives have a fitted effect of over 50% in size. Summed up: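 Luminescence from CellTiter-Glo, added after the beta-lactamase FRET read, gave the viability signal. Cells were HSE-bla HeLa treated with DMSO-dissolved compounds for 5 h at 37 C following overnight plating.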
Test [9] can be described thus: qHTS assay for small molecule activators of the heat shock response signaling pathway (AID 743210; active = well fitted activation curve with a large enough effect in the signal ratio in the repeat runs, with a control signal flat, not every such curve was filed as active; the % refers to the signal ratio; also: series mostly up to about 63 µM). The essentials: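 HSE-bla HeLa cells (beta-lactamase reporter under heat shock response elements) were exposed to compounds for 5 h at 37 C, then loaded with LiveBLAzer B/G FRET substrate for 2.5 h at room temperature before fluorescence reading.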
Test [10] in a line: qHTS assay to identify small molecule agonists of the peroxisome proliferator-activated receptor delta (PPARd) signaling pathway - cell viability counter screen (AID 743211). Also: nearly all actives have a fitted effect of over 55% in size. Also: potency is read from the fitted curve at half-maximal effect. The essentials:
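PPARd-bla HEK293H cells (UAS-beta-lactamase reporter) were treated with compounds for 17 h at 37 C. Viability was then read in the same wells by CellTiter-Glo luminescence after 30 min at room temperature.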

Test [11] has as its target Peroxisome proliferator-activated receptor delta (Homo sapiens) (UniProt Q03181). Kind of test: qHTS assay to identify small molecule agonists of the peroxisome proliferator-activated receptor delta (PPARd) signaling pathway (AID 743212; calls by dose curve). Summed up:
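GeneBLAzer PPARd UAS-bla HEK293H cells (beta-lactamase reporter under UAS control), plated and rested 5 h at 37 C, then exposed to compounds in DMSO at 37 C; LiveBLAzer B/G FRET substrate added, 2 h room temperature, fluorescence read.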

A short description of test [12]: qHTS assay to identify small molecule antagonists of the peroxisome proliferator-activated receptor delta (PPARd) signaling pathway - cell viability counter screen (AID 743213). Also: nearly all actives have a fitted effect of over 50% in size. Summed up: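 Same-well viability: cells pre-incubated 5 h, dosed with compound plus 300 nM L165041, kept 17 h at 37 C, FRET substrate 2 h RT, then CellTiter-Glo 30 min RT and luminescence.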

Test [13] has as its target Peroxisome proliferator-activated receptor delta (Homo sapiens) (UniProt Q03181). Kind of test: qHTS assay to identify small molecule antagonists of the peroxisome proliferator-activated receptor delta (PPARd) signaling pathway (AID 743215; active = well fitted inhibition curve with a large enough effect in the signal ratio in the repeat runs, not every such curve was filed as active; the % refers to the signal ratio;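 also: cells stimulated with agonist L165041 at 300 nM final during compound exposure; series mostly up to about 62 µM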). Summed up: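 Read-out is beta-lactamase FRET fluorescence, measured 2 h after substrate addition at room temperature. Beforehand, UAS-bla HEK293H cells carrying the PPARd reporter were exposed to compounds with L165041 at 300 nM final for 17 h at 37 C.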

Test [14] in a line: qHTS assay to identify small molecule agonists of the farnesoid-X-receptor (FXR) signaling pathway - cell viability counter screen (AID 743218). Also: nearly all actives have a fitted effect of over 45% in size. Also: potency is read from the fitted curve at half-maximal effect. Summed up: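 HEK 293T FXR-bla cells; 5 h pre-incubation, 16 h compound exposure at 37 C; LiveBLAzer substrate 2 h RT, then CellTiter-Glo 30 min RT, luminescence.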
The nature of test [15]: qHTS assay to identify small molecule antagonists of the farnesoid-X-receptor (FXR) signaling pathway - cell viability counter screen (AID 743221; active = well fitted cell-killing curve with a large enough effect in the repeat runs, not every such curve was filed as active; also: nearly all actives have a fitted effect of over 50% in size; also: potency is read from the fitted curve at half-maximal effect). The essentials: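 FXR-UAS-bla HEK 293T cells were treated with test compounds plus chenodeoxycholic acid (50 uM final) for 16 h at 37 C. Cell viability in the same wells was then read as CellTiter-Glo luminescence after 30 min at room temperature.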

In test [16] the target is Bile acid receptor (Homo sapiens) (UniProt Q96RI1). Nature of the test: qHTS assay to identify small molecule antagonists of the farnesoid-X-receptor (FXR) signaling pathway (AID 743217; active = well fitted inhibition curve with a large enough effect in the signal ratio in the repeat runs, not every such curve was filed as active; the % refers to the signal ratio). The essentials: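 HEK 293T FXR-UAS-bla, 5000 cells/well; compound + CDCA 50 uM final; 16 h, 37 °C; B/G FRET substrate 2 h RT; fluorescence.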
Test [17] shares this target. Nature of the test: qHTS assay to identify small molecule agonists of the farnesoid-X-receptor (FXR) signaling pathway (AID 743220; active = well fitted activation curve with a large enough effect in the signal ratio in the repeat runs, not every such curve was filed as active; the % refers to the signal ratio). The essentials:
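Beta-lactamase reporter under UAS control in GeneBLAzer FXR HEK 293T cells (5000/well) measured with LiveBLAzer FRET substrate after 2 h at room temperature. Compound exposure lasted 16 h at 37C.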

Test [18] addresses Vitamin D3 receptor (Homo sapiens) (UniProt P11473). Nature of the test: qHTS assay to identify small molecule agonists of the vitamin D receptor (VDR) signaling pathway (AID 743222; calls by dose curve). Summed up: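 VDR-bla cells, 2,000/well; 4 h preincubation 37C; cpd (DMSO) 16 h; LiveBLAzer B/G substrate 2 h RT; fluorescence intensity read.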
Test [19] has the same target. Kind of test: qHTS assay to identify small molecule antagonists of the vitamin D receptor (VDR) signaling pathway (AID 743223; active = well fitted inhibition curve with a large enough effect in the signal ratio in the repeat runs, not every such curve was filed as active; the % refers to the signal ratio). Summed up:
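VDR-bla cells were plated, incubated 4 h at 37C, then given compound and 1alpha,25-dihydroxyvitamin D3 (3 nM final). After 16 h at 37C, LiveBLAzer B/G FRET substrate was added for 2 h at room temperature and fluorescence read.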

The target in test [20] is Peroxisome proliferator-activated receptor gamma (Homo sapiens) (UniProt P37231). Nature of the test: qHTS assay to identify small molecule agonists of the peroxisome proliferator-activated receptor gamma (PPARg) signaling pathway (AID 743094; active = well fitted activation curve with a large enough effect in the signal ratio in the repeat runs, not every such curve was filed as active; the % refers to the signal ratio). Summed up: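 Beta-lactamase FRET fluorescence was the read-out after a 1 h room-temperature substrate step, following 17 h compound treatment at 37C of HEK293H cells expressing a UAS-driven bla reporter responsive to PPARg.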

Drawing on PubChem BioAssay (Tox21), this text covers Potency and outcome for 9 compounds.

“And” between values parts separate entries of the source, which are not always exact repeats. Equal values may be shown once. Inconclusive results are not listed. A structure can be active in one record and inactive in another. The source made the active and inactive calls. Unless noted, calls follow the shape of the dose curve; as a rule, active = well fitted curve in the direction sought with a large enough effect in the repeat runs; inconclusive = weak or mixed curves; inactive = no such curve, though single readings can be large; an effect the other way counts as inactive or inconclusive.

Aryl hydrocarbon receptor (Homo sapiens), sequence (P35869 whole entry, looked up): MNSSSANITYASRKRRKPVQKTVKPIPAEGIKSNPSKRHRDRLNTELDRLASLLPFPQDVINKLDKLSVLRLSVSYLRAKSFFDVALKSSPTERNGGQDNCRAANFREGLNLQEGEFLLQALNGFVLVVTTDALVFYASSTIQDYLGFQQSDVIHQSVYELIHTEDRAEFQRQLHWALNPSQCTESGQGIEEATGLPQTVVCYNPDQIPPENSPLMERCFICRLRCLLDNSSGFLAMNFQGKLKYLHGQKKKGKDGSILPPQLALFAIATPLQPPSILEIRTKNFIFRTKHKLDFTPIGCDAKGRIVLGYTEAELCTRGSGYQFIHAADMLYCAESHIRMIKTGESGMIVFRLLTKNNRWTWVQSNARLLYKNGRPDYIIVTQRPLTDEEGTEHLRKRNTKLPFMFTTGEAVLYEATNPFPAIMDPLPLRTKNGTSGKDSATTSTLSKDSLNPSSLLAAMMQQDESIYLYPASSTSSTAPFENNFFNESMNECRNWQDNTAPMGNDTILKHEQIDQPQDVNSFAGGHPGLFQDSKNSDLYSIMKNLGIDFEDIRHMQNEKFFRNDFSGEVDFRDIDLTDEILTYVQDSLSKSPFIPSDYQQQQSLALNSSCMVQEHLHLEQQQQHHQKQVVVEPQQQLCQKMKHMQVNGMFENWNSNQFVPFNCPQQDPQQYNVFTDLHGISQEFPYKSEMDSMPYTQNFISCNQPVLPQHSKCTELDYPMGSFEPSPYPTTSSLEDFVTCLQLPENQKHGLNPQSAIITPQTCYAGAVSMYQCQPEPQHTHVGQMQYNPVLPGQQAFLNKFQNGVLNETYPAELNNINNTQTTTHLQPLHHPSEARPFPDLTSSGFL
Peroxisome proliferator-activated receptor gamma (Homo sapiens), sequence (P37231 whole entry, looked up): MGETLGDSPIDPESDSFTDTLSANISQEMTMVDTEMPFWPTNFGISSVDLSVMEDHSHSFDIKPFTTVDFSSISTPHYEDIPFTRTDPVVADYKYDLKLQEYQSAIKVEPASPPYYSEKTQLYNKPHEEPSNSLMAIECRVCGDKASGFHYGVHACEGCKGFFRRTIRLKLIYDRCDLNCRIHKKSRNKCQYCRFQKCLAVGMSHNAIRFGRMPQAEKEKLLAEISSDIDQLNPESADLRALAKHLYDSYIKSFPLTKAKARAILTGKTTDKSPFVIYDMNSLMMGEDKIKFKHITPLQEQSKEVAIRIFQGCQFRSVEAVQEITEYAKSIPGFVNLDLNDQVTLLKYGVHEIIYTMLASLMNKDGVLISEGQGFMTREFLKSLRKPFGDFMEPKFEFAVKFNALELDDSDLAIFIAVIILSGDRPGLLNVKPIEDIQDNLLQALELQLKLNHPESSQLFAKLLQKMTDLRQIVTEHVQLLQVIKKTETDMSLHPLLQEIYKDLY
Peroxisome proliferator-activated receptor delta (Homo sapiens), sequence (Q03181 whole entry, looked up): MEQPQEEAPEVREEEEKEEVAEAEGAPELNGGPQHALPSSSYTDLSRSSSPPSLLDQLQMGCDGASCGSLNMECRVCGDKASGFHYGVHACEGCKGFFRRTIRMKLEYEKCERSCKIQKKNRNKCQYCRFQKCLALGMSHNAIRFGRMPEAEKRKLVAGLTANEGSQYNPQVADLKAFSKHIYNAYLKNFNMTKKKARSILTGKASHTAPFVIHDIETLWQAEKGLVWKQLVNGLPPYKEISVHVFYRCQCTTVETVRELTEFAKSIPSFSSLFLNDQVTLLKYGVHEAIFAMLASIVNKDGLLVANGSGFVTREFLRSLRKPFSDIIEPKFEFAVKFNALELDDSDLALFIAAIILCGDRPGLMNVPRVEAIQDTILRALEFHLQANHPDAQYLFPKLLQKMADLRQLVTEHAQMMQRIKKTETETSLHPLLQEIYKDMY
Vitamin D3 receptor (Homo sapiens), sequence (P11473 whole entry, looked up): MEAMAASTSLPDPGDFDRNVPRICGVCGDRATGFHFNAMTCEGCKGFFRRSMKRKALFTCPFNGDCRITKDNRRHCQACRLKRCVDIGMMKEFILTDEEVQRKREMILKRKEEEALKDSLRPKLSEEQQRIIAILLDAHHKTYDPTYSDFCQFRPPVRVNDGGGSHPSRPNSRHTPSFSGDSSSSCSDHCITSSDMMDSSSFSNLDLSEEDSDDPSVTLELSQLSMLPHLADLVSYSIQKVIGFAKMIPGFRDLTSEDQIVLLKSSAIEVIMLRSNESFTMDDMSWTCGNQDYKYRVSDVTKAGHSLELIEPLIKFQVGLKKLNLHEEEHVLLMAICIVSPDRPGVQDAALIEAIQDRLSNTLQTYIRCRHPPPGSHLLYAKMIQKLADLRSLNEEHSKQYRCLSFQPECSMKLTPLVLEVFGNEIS
Bile acid receptor (Homo sapiens), sequence (Q96RI1 whole entry, looked up): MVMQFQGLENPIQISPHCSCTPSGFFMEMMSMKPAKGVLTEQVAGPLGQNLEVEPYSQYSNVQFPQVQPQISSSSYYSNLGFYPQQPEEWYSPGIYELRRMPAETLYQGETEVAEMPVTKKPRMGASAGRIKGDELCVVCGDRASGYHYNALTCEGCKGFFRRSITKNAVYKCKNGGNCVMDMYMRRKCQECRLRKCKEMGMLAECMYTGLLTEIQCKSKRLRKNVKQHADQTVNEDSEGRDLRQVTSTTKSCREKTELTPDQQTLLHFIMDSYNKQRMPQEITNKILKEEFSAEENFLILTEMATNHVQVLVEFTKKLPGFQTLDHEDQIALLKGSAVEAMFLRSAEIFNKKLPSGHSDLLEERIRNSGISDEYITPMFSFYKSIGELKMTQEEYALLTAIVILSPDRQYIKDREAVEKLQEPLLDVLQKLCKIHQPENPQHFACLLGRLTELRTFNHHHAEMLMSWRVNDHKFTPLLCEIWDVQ

As to `O=c1[nH]oc2c1CCNC2`, the Potency entry in test [1], in test [2], in test [3], in [4], in test [5] and in test [6] was “inactive” each time. Further, the Potency result in [7], in test [8], in test [9], in [10], in test [12] and in test [13] was “inactive” throughout. In addition, the Potency result in test [14] and in [15] was “inactive” each time. In [11], the result was inactive.
Turning to `C=CC1(C)OC(=O)N(c2cc(Cl)cc(Cl)c2)C1=O` (configuration not stated), the Potency entry in test [1], in test [2], in test [3], in test [4], in [5] and in test [6] was “inactive” in each case. Besides, the Potency entry in test [7], in [8], in [9], in [10], in [12] and in test [13] was “inactive” in each case. Moreover, the Potency result in test [14] and in test [15] was “inactive” each time. In addition, the call in test [11], in test [16], in [17], in test [18] and in [19] was inactive.
In the case of `CN(CCO)CCO`, the Potency result in test [1], in [2], in test [3], in test [4], in [5] and in test [7] was “inactive” in each case. Moreover, the Potency entry in [8], in test [9], in test [10], in [13] and in [15] was “inactive” each time. Also, the compound was classed as inactive in test [11], in test [16], in test [17], in test [18] and in [19].
`N#CC(Br)(Br)C(N)=O`: the Potency entry in test [1], in [2], in test [3], in test [5], in [7] and in test [8] was “inactive” in each case. Also, the Potency entry in [9], in [10], in test [12] and in test [15] was “inactive” throughout. Also, the result in test [18] was inactive.
With `CC[C@H](O)C(C[C@H](C)N(C)C)(c1ccccc1)c1ccccc1`, the Potency result in test [1], in test [2], in [5], in test [7], in [8] and in [9] was “inactive” throughout. Further, the Potency result in [10], in test [12], in test [13] and in test [14] was “inactive” each time. The result in test [20], in test [11], in test [16], in test [17], in test [18] and in test [19] was inactive.
With `CCCOc1nn(C(=O)NS(=O)(=O)c2ccccc2C(=O)OC)c(=O)n1C`, the Potency entry in test [1], in test [3], in [4], in [5], in [6] and in test [7] was “inactive” throughout. Further, the Potency entry in test [8], in test [9], in test [10], in test [12] and in [13] was “inactive” each time. The outcome in test [20], in test [11] and in test [18] was inactive.
Regarding `N[C@@H]1C[C@H]1c1ccccc1`, the Potency result in [1], in [3], in test [4], in [5], in [6] and in [7] was “inactive” throughout. Moreover, the Potency result in [8], in test [9], in test [10], in test [12], in test [13] and in [14] was “inactive” each time. The Potency result in test [15] is “inactive”. Moreover, the call in test [20], in [11], in test [16], in [17], in test [18] and in [19] was inactive.
For the compound `C=C(Cl)CCl`, the Potency entry in [1], in test [3], in [4], in test [5], in [6] and in test [7] was “inactive” throughout. Further, the Potency result in test [8], in test [9], in test [10], in [13], in test [14] and in test [15] was “inactive” each time. Moreover, the outcome in test [20], in test [11], in [18] and in [19] was inactive.
On to `O=C1C2CC=CCC2C(=O)N1SC(Cl)(Cl)Cl` (configuration not stated), for which the Potency entry in test [1] was “inactive and 21.3 µM (active)”; in [3], “inactive and 42.6 µM (active)”; in test [5], 3.83 µM (active); in test [7] it was “inactive and 23.9 µM (active)”; in [10], “inactive and 10.8 µM (active)”; in test [14] it was “inactive and 21.5 µM (active)”. Moreover, in [15], the Potency entry is “inactive and 42.9 µM (active)”. The Potency entry in test [2] and in [8] was “inactive” in each case. Further, the call in test [18] and in [19] was inactive.
